Source: PubChem BioAssay
In the library only some 7.3% were active in any assay of this set; here they are far more common.
Vaccinia mCherry: vaccinia inhibition (mCherry reporter); Vaccinia virus mCherry reporter infection, fluorescence; Potency, µM (series often up to 36.5 µM), actives largely listed as inhibitors; 310,000 compounds, 0.63% hits; calls by dose curve; tested in A549 cells; also: nearly all actives have a fitted effect of over 35% in size
VACV Venus inh: vaccinia inhibition (Venus reporter). AID 720580. 330,000 compounds, 0.46% hits. Potency, µM (highest dose often 36.5 µM), hits mostly inhibitors. Vaccinia virus Venus reporter expression, fluorescence; calls by dose curve; tested in A549 cells; also: nearly all actives have a fitted effect of over 30% in size
HCMV inh: human cytomegalovirus inhibition; 410,000 compounds, 4.5% hits; AID 1259415; HFF cells, HCMV-luciferase reporter, 72 h; stronger effect = lower value; activity change, negative = inhibition, % at 57.5 µM; in the data active = activity change below about -60%; inconclusive = no clear call, values can overlap the other calls; inactive = above about -39%
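Cell-based, HFFs, 1000 cells/well, 16 h 37C; cpds in DMSO + HCMV-luc, MOI 1 PFU/cell; 72 h 37C; OneGlo luminescence after 5 min RT; norm. to buffer vs Salinomycin 10uM.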
HCV inh: HCV inhibition. Huh7.5.1 HCVcc-Cre infection, luciferase reporter, 44 h. Potency, µM (series often up to 41.8 µM), actives largely listed as inhibitors. 340,000 compounds, 3.4% hits. AID 651820; active = well fitted inhibition curve with a large enough effect; inconclusive = small, poorly fitted or top-dose-only effect, or another doubt; inactive = no such curve, though single readings can be large or run the other way
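Whole-lifecycle infectious HCVcc-Cre system; cells 1,000/well, compound then virus (~0.5 moi) added 4 h after plating, 44 h culture. Luciferase read 15 sec following 15 min substrate incubation, room temp.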
FMDV inh: foot and mouth disease virus antiviral activity | FMDV antiviral cell-based qHTS | Potency, µM (titrated, usually from 57.9 µM), usual class: inhibitors | 410,000 compounds, 1.2% hits | AID 1159524; calls by dose curve; tested in HEK293T cells; also: read-out not given here; nearly all actives have a fitted effect of over 45% in size
Numbers stand for hits; i = inactive; ? = inconclusive; nt = not tested or not shown; + = active, no number; [ ] = another dose, or the depositor's remark.

SMILES	Vaccinia mCherry	VACV Venus inh	HCMV inh	HCV inh	FMDV inh
CCOc1ccc(Cn2c(CNS(=O)(=O)c3ccc(C(C)(C)C)cc3)nc3cccnc32)cc1	i	i	i	nt	i
CCOC(=O)c1c(-c2ccccc2)oc2ccc(O)c(CN(C)C)c12	nt	nt	i	i	i
Cc1ccc(S(=O)(=O)N/N=C\c2ccccc2OCc2ccccc2)cc1	i	?	-74	?	nt
Cc1ccc(S(=O)(=O)NN=Cc2ccccc2Cl)cc1	i	i	i	nt	i
CCn1nc(C)c(C(=O)Nc2cc(Oc3ccc(Cl)cc3)cc([N+](=O)[O-])c2)c1C	i	i	i	?	i
Cc1ccc(NC(=O)c2c(C)oc3ccc(O)c(CN4CCOCC4)c23)c(C)c1	i	i	i	nt	i
COc1cc(CNc2ncnc3c2ncn3[C@H]2CN(Cc3ccc(-c4ccccc4)cc3)C[C@@H](CO)O2)cc(OC)c1OC	13µM	?	-66	nt	?
Nc1nc(NCCOCCO)nc(Nc2cccc(F)c2)c1[N+](=O)[O-]	nt	nt	i	?	?
COc1ccc(NC(=S)N2CCN(C/C=C/c3ccccc3)CC2)cc1	?	i	-65	?	i
C=CCn1c(COc2ccc3c(c2)CCCC3)nnc1SCC(=O)Nc1cccc(SC)c1	nt	nt	i	11µM	i
Cc1cccn2c(=O)c3cc(C(=O)NC4CCCCC4)c(=N)n(Cc4ccccc4)c3nc12	i	i	-61	i	i
Cc1cccn2c(=O)c3cc(C(=O)NC4CCCC4)c(=N)n(Cc4ccc(F)cc4)c3nc12	i[7.34 µM]	i[7.34 µM]	i	11µM	i
CC(C)=CCc1c2c(c(O)c3c(=O)c4c(oc13)-c1cc(O)c(O)cc1OC4C=C(C)C)C=CC(C)(C)O2 (stereo unspecified)	11µM	?	nt	i	?
O=C(O)C1CC(CCCP(=O)(O)O)CCN1 (stereo unspecified)	nt	nt	nt	nt	i
Cc1c(NS(=O)(=O)c2cccs2)cccc1-c1nc2cccnc2s1	nt	nt	i	?	i
O=S(=O)(Nc1cccc2ncccc12)c1cccs1	13µM	?	nt	?	20µM
COc1ccc(S(=O)(=O)N2c3ccccc3OCC2C(C)(C)C)cc1 (stereo unspecified)	i	i	i	i	i
O=C(CSc1ncn[nH]1)NCCc1ccc(Cl)cc1Cl	i	i	i	i	i
CCCCN1CC[C@@H]2C=CC[C@H](C(=O)OC)[C@@H]2C1=O	i	i	i	i	i
CCOc1ccc(NC(=O)CSc2cn(CC(=O)N3CCOCC3)c3ccccc23)cc1	i	i	i	nt	i
O=C(Cc1ccc(F)cc1)Nc1nc(-c2ccc(F)c(F)c2)cs1	nt	nt	i	?	?
Cc1nnc(N/N=C/c2cc([N+](=O)[O-])c(N3CCC(C)CC3)cc2N2CCC(C)CC2)n1N	nt	nt	?	13µM	?
Cc1cccc(-c2cc3c(N=O)c4ccccc4c-3n[nH]2)c1	i	i	i	11µM	i
COc1ccc(S(=O)(=O)N2c3ccccc3OCC2c2ccccc2)cc1 (stereo unspecified)	nt	nt	?	?	13µM
CC(C)=CCc1c(-c2ccc(O)cc2O)oc2c3c(cc(O)c2c1=O)OC(C)(C)C=C3	i	i	nt	?	?
SMILES	Vaccinia mCherry	VACV Venus inh	HCMV inh	HCV inh	FMDV inh
Nc1c(C(=O)NCc2ccccc2)c2nc3ccccc3nc2n1-c1ccc2c(c1)OCO2	i	i	-77	i	nt
Cc1oc2ccc(O)c(CN3CCCC3)c2c1C(=O)Nc1ccccc1	i	i	i	nt	i
CC(=O)c1ccc(NC(=O)C(C)N2CCN(C/C=C/c3ccccc3)CC2)cc1 (stereo unspecified)	i	i	i	?	?
CC1CCN(C(=O)c2ccc(S(=O)(=O)Cc3cccc(F)c3)c([N+](=O)[O-])c2)CC1	i	i	-84	i	?
CC1=C/C(=N\NC(=S)Nc2cccnc2)CC(C)(C)C1	i	i	-72	i	i
CNc1nc(N)c([N+](=O)[O-])c(NCc2ccccc2)n1	i	i	i	i	i
C[C@]12CC[C@H](O)C[C@H]1CCC1C2CC[C@]2(C)[C@@H](c3ccc(=O)oc3)C[C@H]3O[C@]132 (stereo partly specified)	1.3µM	1.1µM	nt	nt	nt
O=C(N/N=C/c1ccccc1O)C1CC(=O)N(c2ccc(F)cc2)C1 (stereo unspecified)	14µM	?	i	?	i
COc1ccc(NC(=S)N2CCN(S(=O)(=O)c3ccc(C)cc3)CC2)cc1	i	i	-61	i	i
Cc1ccc(C)c(N2CCN(C(=O)c3cc4ccccc4oc3=O)CC2)c1	i	i	-62	i	i
COc1ccc(S(=O)(=O)Nc2ccc(C)cc2)cc1N(C)S(=O)(=O)c1ccc(Cl)cc1	?	18µM	-99	8.9µM	nt
O=C(Nc1ccc(Cl)cc1)C1CCN(c2nc3ccccc3nc2C(F)(F)F)CC1	i	i	i	nt	i
Cc1cccc(CN2CCc3nnc(C(C)NC(=O)C4CCOCC4)n3CC2)c1 (stereo unspecified)	i	i	nt	nt	i
Cc1nc2c(C)c(C)c(C)c(C)c2nc1C	i	i	?	i	i
COc1ccc(/C=C/C(=O)c2ccc(C)c([N+](=O)[O-])c2)cc1O	i	i	i	i	i
Cc1oc2ccc(O)c(CN(C)Cc3ccccc3)c2c1C(=O)Nc1cccc(Cl)c1C	i	i	-66	nt	?
OC[C@@H]1CN(Cc2ccc(-c3ccccc3)cc2)C[C@H](n2cnc3c(NCc4ccncc4)ncnc32)O1	10µM	?	-91	nt	i
Cn1cc([N+](=O)[O-])c(C(=O)Nc2cc(Oc3cccnc3)cc([N+](=O)[O-])c2)n1	i	i	-106	?	?
COc1ccc(Oc2cc(NC(=O)c3nn(C)cc3[N+](=O)[O-])cc([N+](=O)[O-])c2)cc1	?	?	-110	?	?
C=CCn1c(COc2ccccc2)nnc1SCC(=O)Nc1ccc2c(c1)OCCO2	nt	i	i	i	i
COC(=O)CC#C[C@H](C)[C@@H](NS(=O)(=O)c1ccc(C)cc1)C1CCCCC1	nt	nt	i	nt	nt
Cc1ccccc1CS(=O)(=O)c1ccc(C(=O)N2CCC(C)CC2)cc1[N+](=O)[O-]	i	i	?	i	?
COc1ccc(S(=O)(=O)NN(C)C)cc1N(C)S(=O)(=O)c1ccc(Cl)cc1	i	i	-64	i	i
CCn1c(=O)cc(SCC(=O)N2CCN(c3ccccc3F)CC2)c2ccccc21	i	i	i	14µM	?
COc1ccc(S(=O)(=O)N2CCCCC2)cc1N(C)S(=O)(=O)c1ccccc1	i	i	i	nt	i
CCCCN1CC[C@H]2C=CC[C@@H](C(=O)N3CCOCC3)[C@H]2C1=O	i	i	i	0.56µM	i
Cc1ccc(-c2cc3c(N=O)c4ccccc4c-3n[nH]2)cc1	i	i	-94	i	i
COc1ccc2oc(=O)c(C(=O)N3CCN(C(=O)c4ccccc4)CC3)cc2c1	i	i	-95	i	i
Ic1ccc(/C=C2\C=Cc3ccccc32)cc1	i	i	nt	nt	nt
O=C(c1cc2c(ccc3ccccc32)oc1=O)N1CCCC1	i	i	-90	i	i
